From PubChem BioAssay (EPA / NIEHS)
Some structures have more than one record in an assay (separate samples or runs), and their calls can disagree. Calls of active or inactive are those of the source. Rule for the calls: active = hit-call score of the fitted dose curve at least 0.9, where 1 is the maximum; inactive = score below 0.9.

What was measured:
[1] = ATG_ISRE_CIS: Attagene CIS-FACTORIAL HepG2 Assay for human Interferon Regulatory Factor 1 (IRF1) binding to an Interferon-Stimulated Response Element (ISRE) (AID 2282948); conditions: HepG2 ISRE cis-reporter (Attagene), mRNA transcription readout; actives raise or lower the signal
Summary of the method: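 Uses HepG2 liver cells transfected with cis-regulated reporters and measures mRNA 24 h post-dosing through RT-PCR, primer-extension labelling and capillary electrophoresis, with DMSO as negative control.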

[2] = ATG_M_32_CIS: Attagene CIS-FACTORIAL HepG2 Assay for M32 Transcription Factor (Internal Marker) (AID 2282949); conditions: HepG2 Attagene cis-factorial M32 reporter, mRNA; actives raise or lower the signal;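 note: background control marker of the multiplexed CIS panel rather than a real target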
Summary of the method: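 HepG2 human liver cells transiently transfected with cis-promoter-driven multiple reporter transcription units, dosed 24 h. Reporter mRNA quantified by RT-PCR, FAM-labelled primer extension, HpaI digest and capillary electrophoresis; bidirectional fit versus DMSO baseline.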

[3] = ATG_M_06_CIS: Attagene CIS-FACTORIAL HepG2 Assay for M06 Transcription Factor (Internal Marker) (AID 2282950); conditions: HepG2 Attagene CIS-FACTORIAL M06 internal marker reporter; actives raise or lower the signal
Summary of the method: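 Fluorescence-labelled RT-PCR products from cis-promoter reporter units, cut with HpaI and resolved by capillary electrophoresis, give the signal. Cells are human HepG2, dosed for 24 h. Serves as background control, fitted relative to DMSO.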

[4] = target: Hypoxia-inducible factor 1-alpha (Homo sapiens) (UniProt Q16665); experiment: ATG_HIF1a_CIS: Attagene CIS-FACTORIAL HepG2 Assay for human Hypoxia Inducible Factor 1 (HIF1A) (AID 2282951); conditions: HepG2 Attagene cis-factorial HIF1a reporter transcription; actives raise or lower the signal
Sequence of Hypoxia-inducible factor 1-alpha (Homo sapiens) (Q16665 whole entry, looked up): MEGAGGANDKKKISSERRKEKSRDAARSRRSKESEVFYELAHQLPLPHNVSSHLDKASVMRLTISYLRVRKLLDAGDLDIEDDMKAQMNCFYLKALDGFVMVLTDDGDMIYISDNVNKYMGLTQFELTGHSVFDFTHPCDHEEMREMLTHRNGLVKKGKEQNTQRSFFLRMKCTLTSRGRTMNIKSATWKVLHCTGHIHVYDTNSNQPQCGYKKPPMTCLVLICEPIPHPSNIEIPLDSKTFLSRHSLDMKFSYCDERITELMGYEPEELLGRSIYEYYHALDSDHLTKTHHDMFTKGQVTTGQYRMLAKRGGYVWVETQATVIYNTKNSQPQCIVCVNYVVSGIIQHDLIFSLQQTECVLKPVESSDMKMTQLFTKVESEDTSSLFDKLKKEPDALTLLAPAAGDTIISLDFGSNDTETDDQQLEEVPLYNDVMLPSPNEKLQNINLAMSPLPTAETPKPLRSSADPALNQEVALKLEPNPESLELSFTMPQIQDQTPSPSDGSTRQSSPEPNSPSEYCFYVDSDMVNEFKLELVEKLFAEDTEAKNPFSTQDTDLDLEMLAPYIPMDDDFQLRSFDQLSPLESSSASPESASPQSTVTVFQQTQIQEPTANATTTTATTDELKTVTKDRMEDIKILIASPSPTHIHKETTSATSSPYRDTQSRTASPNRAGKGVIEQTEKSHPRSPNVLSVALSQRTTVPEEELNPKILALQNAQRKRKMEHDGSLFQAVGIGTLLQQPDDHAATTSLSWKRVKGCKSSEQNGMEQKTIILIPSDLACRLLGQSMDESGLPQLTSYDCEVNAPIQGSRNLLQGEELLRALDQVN
Summary of the method: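 RT-PCR/capillary electrophoresis fluorescence readout of reporter transcripts from endogenous-TF-driven cis elements in transfected HepG2 cells, 24 h exposure; activity fitted in both directions against DMSO controls.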

[5] = target: Hepatocyte nuclear factor 6 (Homo sapiens) (UniProt Q9UBC0); experiment: ATG_HNF6_CIS: Attagene CIS-FACTORIAL HepG2 Assay for human Hepatocyte Nuclear Factor 6 (HNF6) (AID 2282952); conditions: HepG2 Attagene cis-factorial HNF6 reporter transcription; actives raise or lower the signal
Sequence of Hepatocyte nuclear factor 6 (Homo sapiens) (Q9UBC0 whole entry, looked up, the tested form may be a part): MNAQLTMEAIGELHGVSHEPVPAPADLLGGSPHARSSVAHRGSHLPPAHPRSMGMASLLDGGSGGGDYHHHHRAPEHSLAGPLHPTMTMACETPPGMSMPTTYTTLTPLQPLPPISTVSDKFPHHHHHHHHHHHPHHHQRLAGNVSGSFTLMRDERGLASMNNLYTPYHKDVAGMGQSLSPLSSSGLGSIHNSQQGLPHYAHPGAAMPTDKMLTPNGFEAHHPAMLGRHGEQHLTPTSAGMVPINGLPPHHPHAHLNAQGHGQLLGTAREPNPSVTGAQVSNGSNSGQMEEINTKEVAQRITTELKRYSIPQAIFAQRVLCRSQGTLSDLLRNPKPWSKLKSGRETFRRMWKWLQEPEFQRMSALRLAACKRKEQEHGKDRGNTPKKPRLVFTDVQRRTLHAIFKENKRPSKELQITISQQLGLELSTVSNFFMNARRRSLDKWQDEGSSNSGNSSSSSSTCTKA
Summary of the method: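 First, HepG2 cells were transfected with the multiplexed cis reporter library and dosed with chemical for 24 h. Next, RNA was reverse-transcribed, PCR-amplified and fluorescently labelled. Finally, HpaI-digested fragments were read by capillary electrophoresis.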

[6] = target: Heat shock factor protein 1 (Homo sapiens) (UniProt Q00613); experiment: ATG_HSE_CIS: Attagene CIS-FACTORIAL HepG2 Assay for human Heat Shock Transcription Factor 1 (HSE) (AID 2282953); conditions: HepG2 HSE cis-reporter, Attagene RNA transcription; actives raise or lower the signal
Sequence of Heat shock factor protein 1 (Homo sapiens) (Q00613 whole entry, looked up): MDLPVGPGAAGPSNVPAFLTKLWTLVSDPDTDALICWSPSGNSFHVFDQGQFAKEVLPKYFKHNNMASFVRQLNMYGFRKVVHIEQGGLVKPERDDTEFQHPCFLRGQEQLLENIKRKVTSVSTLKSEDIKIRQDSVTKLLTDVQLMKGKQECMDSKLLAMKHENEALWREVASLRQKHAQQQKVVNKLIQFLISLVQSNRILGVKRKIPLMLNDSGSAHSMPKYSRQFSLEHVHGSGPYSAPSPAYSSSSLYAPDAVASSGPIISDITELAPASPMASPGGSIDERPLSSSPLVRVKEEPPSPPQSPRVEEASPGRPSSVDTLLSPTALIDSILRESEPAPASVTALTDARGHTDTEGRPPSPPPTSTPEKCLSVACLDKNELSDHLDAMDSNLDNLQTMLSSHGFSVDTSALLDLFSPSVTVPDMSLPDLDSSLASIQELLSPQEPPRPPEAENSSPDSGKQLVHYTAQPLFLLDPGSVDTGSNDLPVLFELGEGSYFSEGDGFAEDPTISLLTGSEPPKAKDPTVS
Summary of the method: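 After a 24 h incubation with test chemical, transfected HepG2 cells were harvested for RNA; reporter transcripts were measured by RT-PCR and capillary electrophoresis. Values reflect gain or loss of signal relative to DMSO.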

[7] = ATG_MRE_CIS: Attagene CIS-FACTORIAL HepG2 Assay for human Metal Responsive Element (MRE) (AID 2282954); conditions: HepG2 MRE cis-reporter transcription, Attagene multiplex; actives raise or lower the signal
Summary of the method: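 Measured here is mRNA induction from an MRE cis-element reporter in HepG2 after 24 h, quantified by fluorescence of labelled RT-PCR products on capillary electrophoresis; gain- and loss-of-signal fits use DMSO as baseline.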

[8] = ATG_PBREM_CIS: Attagene CIS-FACTORIAL HepG2 Assay for human Phenobarbital-responsive Enhancer Module (PBREM) (AID 2282955); conditions: HepG2 PBREM cis-reporter, Attagene multiplexed transcription; actives raise or lower the signal
Summary of the method: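 Reporter mRNA read by RT-PCR, 6-FAM primer extension, HpaI digestion and capillary electrophoresis. Transfected HepG2 cells, 24 h compound exposure. Gain or loss of signal fitted bidirectionally relative to DMSO baseline.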

[9] = target: Paired box protein Pax-6 (Homo sapiens) (UniProt P26367); experiment: ATG_Pax6_CIS: Attagene CIS-FACTORIAL HepG2 Assay for human Paired Box 6 (PAX6) (AID 2282956); conditions: HepG2 CIS-FACTORIAL PAX6 reporter transcription, RNA readout; actives raise or lower the signal
Sequence of Paired box protein Pax-6 (Homo sapiens) (P26367 whole entry, looked up): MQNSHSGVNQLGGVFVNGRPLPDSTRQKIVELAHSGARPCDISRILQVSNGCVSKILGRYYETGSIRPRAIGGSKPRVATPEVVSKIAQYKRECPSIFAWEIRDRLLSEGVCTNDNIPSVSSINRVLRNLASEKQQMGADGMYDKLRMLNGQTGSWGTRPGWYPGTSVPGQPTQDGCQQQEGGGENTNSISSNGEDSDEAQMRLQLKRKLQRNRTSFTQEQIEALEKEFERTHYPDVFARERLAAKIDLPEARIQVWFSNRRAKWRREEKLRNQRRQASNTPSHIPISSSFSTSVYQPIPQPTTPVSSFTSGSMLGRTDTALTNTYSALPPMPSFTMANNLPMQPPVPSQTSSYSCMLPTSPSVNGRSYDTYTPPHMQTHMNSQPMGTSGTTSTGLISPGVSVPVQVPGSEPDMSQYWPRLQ
Summary of the method: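 DMSO-referenced bidirectional fits of reporter mRNA fluorescence; HepG2 with transient cis-promoter MRTUs, 24 h post-dose, RT-PCR plus capillary electrophoresis detection.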

[10] = ATG_PXRE_CIS: Attagene CIS-FACTORIAL HepG2 Assay for human Pregnane X Receptor Element (PXRE) (AID 2282957); conditions: HepG2 Attagene CIS-FACTORIAL PXRE reporter, mRNA; actives raise or lower the signal
Summary of the method: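 After a 24 h chemical incubation, total RNA from transfected HepG2 cells was reverse-transcribed and reporter cDNA amplified, FAM-labeled, HpaI-digested and sized by capillary electrophoresis. DMSO served as baseline for bidirectional curve fitting.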

[11] = ATG_PPRE_CIS: Attagene CIS-FACTORIAL HepG2 Assay for human Peroxisome Proliferator-activated Response Element (PPRE) (AID 2282958); conditions: HepG2 PPRE cis-element reporter, Attagene transcription factor profiling; actives raise or lower the signal
Summary of the method: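 Read-out: fluorescent reporter mRNA fragments resolved by capillary electrophoresis after RT-PCR. HepG2 cells carried transiently transfected PPRE-driven cis reporter constructs and were dosed for 24 h; gain or loss of signal fitted relative to DMSO.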

[12] = ATG_RORE_CIS: Attagene CIS-FACTORIAL HepG2 Assay for human RAR-related Orphan Receptor Element (RORE) (AID 2282959); conditions: HepG2 Attagene cis-factorial RORE reporter, mRNA; actives raise or lower the signal
Summary of the method: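 Readout: fluorescent reporter mRNA by RT-PCR plus capillary electrophoresis, 24 h after dosing transfected HepG2 cells. Endogenous transcription factor activity on a cis promoter element is measured. Gain or loss of signal fitted against DMSO.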

[13] = ATG_Sox_CIS: Attagene CIS-FACTORIAL HepG2 Assay for human SRY-box transcription factor (SOX) (AID 2282960); conditions: HepG2 Attagene cis-factorial SOX reporter, mRNA; actives raise or lower the signal
Summary of the method: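 Read-out: fluorescent RT-PCR products of SOX1-linked reporter transcripts resolved by capillary electrophoresis, fitted bidirectionally against DMSO. Transiently transfected HepG2 cells, 24 h after chemical exposure, endogenous transcription factor activity.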

[14] = target: Transcription factor Sp1 (Homo sapiens) (UniProt P08047); experiment: ATG_Sp1_CIS: Attagene CIS-FACTORIAL HepG2 Assay for human Specificity Protein 1 (Sp1) (AID 2282961); conditions: HepG2 Sp1 cis-reporter transcription, actives raise or lower the signal
Sequence of Transcription factor Sp1 (Homo sapiens) (P08047 whole entry, looked up): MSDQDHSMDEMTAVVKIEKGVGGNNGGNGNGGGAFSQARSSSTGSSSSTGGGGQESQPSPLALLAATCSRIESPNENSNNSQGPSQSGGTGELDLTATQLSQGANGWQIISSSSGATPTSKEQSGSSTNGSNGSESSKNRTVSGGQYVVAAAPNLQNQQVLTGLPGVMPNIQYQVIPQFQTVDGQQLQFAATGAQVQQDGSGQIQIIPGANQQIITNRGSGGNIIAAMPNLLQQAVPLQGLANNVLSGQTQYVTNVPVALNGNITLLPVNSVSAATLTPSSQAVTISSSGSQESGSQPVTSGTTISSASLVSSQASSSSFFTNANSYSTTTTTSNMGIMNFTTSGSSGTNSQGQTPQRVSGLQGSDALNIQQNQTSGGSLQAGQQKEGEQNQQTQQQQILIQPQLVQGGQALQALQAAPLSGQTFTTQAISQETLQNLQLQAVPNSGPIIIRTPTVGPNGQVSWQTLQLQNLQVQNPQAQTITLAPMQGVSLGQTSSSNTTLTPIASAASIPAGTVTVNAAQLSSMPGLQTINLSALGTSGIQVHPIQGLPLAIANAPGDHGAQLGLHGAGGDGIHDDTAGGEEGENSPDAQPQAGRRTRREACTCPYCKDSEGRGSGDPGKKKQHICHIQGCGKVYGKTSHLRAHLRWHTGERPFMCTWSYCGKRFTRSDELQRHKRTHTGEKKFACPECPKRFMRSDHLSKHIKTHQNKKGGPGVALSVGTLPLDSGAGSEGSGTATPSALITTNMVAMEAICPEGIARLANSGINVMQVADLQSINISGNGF
Summary of the method: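 Read-out: fluorescence of 6-FAM-labeled, HpaI-digested RT-PCR products separated by capillary electrophoresis. HepG2 cells carried transfected cis-element reporter units and were exposed to chemicals for 24 h; gain or loss of signal fitted relative to DMSO.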

[15] = ATG_SREBP_CIS: Attagene CIS-FACTORIAL HepG2 Assay for human Sterol Regulatory Element Binding (SREBP) (AID 2282962); conditions: HepG2 Attagene cis-factorial SREBP reporter, mRNA; actives raise or lower the signal
Summary of the method: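 In this cis-format assay, HepG2 liver cells express reporters controlled by promoter elements responsive to native transcription factors. Exposure lasts 24 h; reporter mRNA fluorescence from capillary electrophoresis gives the signal, fitted bidirectionally against DMSO.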

[16] = target: Signal transducer and activator of transcription 3 (Homo sapiens) (UniProt P40763); experiment: ATG_STAT3_CIS: Attagene CIS-FACTORIAL HepG2 Assay for human Signal Transducer and Activator of Transcription 3 (STAT3) (AID 2282963); conditions: HepG2, Attagene cis-factorial STAT3 reporter transcription; actives raise or lower the signal
Sequence of Signal transducer and activator of transcription 3 (Homo sapiens) (P40763 whole entry, looked up, the tested form may be a part): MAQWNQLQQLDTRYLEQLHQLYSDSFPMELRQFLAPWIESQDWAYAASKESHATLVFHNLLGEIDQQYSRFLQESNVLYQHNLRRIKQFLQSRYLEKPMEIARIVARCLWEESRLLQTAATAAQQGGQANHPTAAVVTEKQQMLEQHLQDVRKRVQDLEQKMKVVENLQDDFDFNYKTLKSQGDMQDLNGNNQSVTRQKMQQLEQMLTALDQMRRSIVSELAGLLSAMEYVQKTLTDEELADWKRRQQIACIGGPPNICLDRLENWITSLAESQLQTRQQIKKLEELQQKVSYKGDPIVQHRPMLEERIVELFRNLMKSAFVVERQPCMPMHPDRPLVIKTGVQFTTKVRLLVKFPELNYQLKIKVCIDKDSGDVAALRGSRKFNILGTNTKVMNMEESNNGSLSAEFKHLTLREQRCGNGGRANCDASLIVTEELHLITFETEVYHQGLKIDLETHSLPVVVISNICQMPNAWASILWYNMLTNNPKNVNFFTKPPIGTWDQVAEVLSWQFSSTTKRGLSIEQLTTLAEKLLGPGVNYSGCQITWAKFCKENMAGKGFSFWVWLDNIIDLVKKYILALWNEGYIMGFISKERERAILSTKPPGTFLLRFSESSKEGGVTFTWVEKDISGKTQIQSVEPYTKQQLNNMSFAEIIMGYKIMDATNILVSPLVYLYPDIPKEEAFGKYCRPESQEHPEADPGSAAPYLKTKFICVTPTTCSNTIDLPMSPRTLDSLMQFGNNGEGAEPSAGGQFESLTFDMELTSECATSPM
Summary of the method: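 Fluorescence intensity of 6-FAM-labelled reporter fragments, separated by capillary electrophoresis after RT-PCR, gave the signal. Cells were HepG2 transfected with cis-element reporter units and treated 24 h; fitting was bidirectional relative to DMSO.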

[17] = ATG_TA_CIS: Attagene CIS-FACTORIAL HepG2 Assay for human TA Basal Promoter (AID 2282964); conditions: HepG2 Attagene CIS-factorial TA basal promoter reporter; actives raise or lower the signal
Summary of the method: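 Multiplexed mRNA reporter assay, HepG2, 24 h. Reporter cDNA amplified, 6-FAM primer-extended, HpaI-cut, CE-sized; DMSO = negative control and baseline.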

[18] = ATG_TCF_b_cat_CIS: Attagene CIS-FACTORIAL HepG2 Assay for human T-Cell-Factor with beta-catenin (TCF/b-cat) (AID 2282965); conditions: HepG2 TCF/beta-catenin cis-reporter transcription, actives raise or lower the signal
Summary of the method: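 HepG2 cells transiently transfected with cis-promoter-driven multiplexed reporter units; reporter mRNA measured 24 h after dosing by RT-PCR, FAM labelling, HpaI digestion and capillary electrophoresis. Bidirectional fitting relative to DMSO baseline.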

[19] = ATG_GRE_CIS: Attagene CIS-FACTORIAL HepG2 Assay for human Glucocorticoid Response Elements (GRE) (AID 2282947); conditions: HepG2 GRE cis-reporter, Attagene multiplex mRNA; actives raise or lower the signal
Summary of the method: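 Fluorescence intensity of reporter-specific cDNA fragments, separated by capillary electrophoresis, provides the signal. Constructs carry cis-regulating promoters in transiently transfected HepG2 liver cells; 24 h incubation; fitting is bidirectional against DMSO.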

[20] = target: Bile acid receptor (Homo sapiens) (UniProt Q96RI1); experiment: ATG_IR1_CIS: Attagene CIS-FACTORIAL HepG2 Assay for human Nuclear Receptor Subfamily 1 Group H Member 4 (NR1H4), IR1 submotif (AID 2282946); conditions: IR1 reporter transcription, actives raise or lower the signal
Sequence of Bile acid receptor (Homo sapiens) (Q96RI1 whole entry, looked up): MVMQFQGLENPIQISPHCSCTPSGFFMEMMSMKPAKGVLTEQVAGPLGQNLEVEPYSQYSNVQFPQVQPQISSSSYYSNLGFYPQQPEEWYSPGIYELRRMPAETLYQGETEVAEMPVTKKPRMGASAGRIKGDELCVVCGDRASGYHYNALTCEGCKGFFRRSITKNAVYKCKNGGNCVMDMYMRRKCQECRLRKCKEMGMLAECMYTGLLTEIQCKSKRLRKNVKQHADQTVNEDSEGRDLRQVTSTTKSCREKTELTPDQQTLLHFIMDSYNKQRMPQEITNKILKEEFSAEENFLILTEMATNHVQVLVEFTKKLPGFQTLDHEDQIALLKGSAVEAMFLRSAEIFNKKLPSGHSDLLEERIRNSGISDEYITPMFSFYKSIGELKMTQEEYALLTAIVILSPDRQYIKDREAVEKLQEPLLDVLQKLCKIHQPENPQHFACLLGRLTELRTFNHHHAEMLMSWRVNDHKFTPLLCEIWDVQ
Summary of the method: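 Fluorescence of capillary-separated, HpaI-digested RT-PCR reporter products gave IR1-element mRNA induction in HepG2 cells 24 h after dosing. Endogenous transcription factors drove the cis-regulated reporters; activity was fitted bidirectionally against DMSO.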

Measured: AC50

CCOP(=S)(OCC)Oc1ccc(S(C)=O)cc1 (configuration not stated)
active: [10] 15.9 µM
not listed: [19] | [20]
inactive: all other assays above

C[C@]12CC[C@H](O)CC1=CC[C@@H]1[C@@H]2CC[C@]2(C)C(=O)CC[C@@H]12
active: [10] 27.3 µM
not listed: [2] | [4] | [20]
inactive: all other assays above

CC12CC1(C)C(=O)N(c1cc(Cl)cc(Cl)c1)C2=O (configuration not stated)
inactive: [19] | [1] | [2] | [3] | [4] | [5] | [6] | [7] | [8] | [9] | [11] | [12] | [13] | [14] | [15] | [16] | [17]
active: [8] 11.1 µM | [10] 4.87 µM [middle of 4 runs]

BrCCBr
not listed: [6] | [20]
inactive: all other assays above

O=S(=O)(c1ccc(Cl)cc1)c1ccc(Cl)cc1
active: [7] 101 µM | [10] 4.46 µM
not listed: [18] | [20]
inactive: all other assays above

CCOP(=O)(CN(CCO)CCO)OCC
not listed: [8] | [20]
inactive: all other assays above

COc1ccccc1OC
not listed: [2] | [10] | [20]
inactive: all other assays above

COP(=S)(OC)Oc1ccc(S(=O)(=O)N(C)C)cc1
active: [7] 69 µM | [10] 26.8 µM
not listed: [11] | [20]
inactive: all other assays above

COP(=S)(OC)Oc1cc(Cl)c(Cl)cc1Cl
active: [10] 26.7 µM | [11] 26.6 µM
not listed: [12] | [18] | [20]
inactive: all other assays above

COc1cccc(C=O)c1
not listed: [10] | [20]
inactive: all other assays above

Nc1ccc(N=Nc2ccc(-c3ccc(N=Nc4c(S(=O)(=O)O)cc5cc(S(=O)(=O)O)c(N=Nc6ccccc6)c(O)c5c4N)cc3)cc2)c(N)c1
not listed: [18] | [20]
inactive: all other assays above

COC(=O)c1sccc1S(=O)(=O)NC(=O)Nc1nc(C)nc(OC)n1
not listed: [2] | [12] | [20]
inactive: all other assays above

O=Cc1cccc(Oc2ccccc2)c1
not listed: [18] | [19] | [20]
inactive: all other assays above

CCOC(=O)CP(=O)(OCC)OCC
active: [4] 0.0931 µM | [10] 100 µM
not listed: [2] | [8] | [19]
inactive: all other assays above
